# PLC-gamma1 inh: blocks human PLC-gamma1 enzyme activity; P19174; purified PLC-gamma1, fluorogenic substrate, fluorescence; inhibition, % at 12.2 µM; 370,000 tested, 0.84% active; AID 720700
# Target sequence (P19174 whole entry, looked up): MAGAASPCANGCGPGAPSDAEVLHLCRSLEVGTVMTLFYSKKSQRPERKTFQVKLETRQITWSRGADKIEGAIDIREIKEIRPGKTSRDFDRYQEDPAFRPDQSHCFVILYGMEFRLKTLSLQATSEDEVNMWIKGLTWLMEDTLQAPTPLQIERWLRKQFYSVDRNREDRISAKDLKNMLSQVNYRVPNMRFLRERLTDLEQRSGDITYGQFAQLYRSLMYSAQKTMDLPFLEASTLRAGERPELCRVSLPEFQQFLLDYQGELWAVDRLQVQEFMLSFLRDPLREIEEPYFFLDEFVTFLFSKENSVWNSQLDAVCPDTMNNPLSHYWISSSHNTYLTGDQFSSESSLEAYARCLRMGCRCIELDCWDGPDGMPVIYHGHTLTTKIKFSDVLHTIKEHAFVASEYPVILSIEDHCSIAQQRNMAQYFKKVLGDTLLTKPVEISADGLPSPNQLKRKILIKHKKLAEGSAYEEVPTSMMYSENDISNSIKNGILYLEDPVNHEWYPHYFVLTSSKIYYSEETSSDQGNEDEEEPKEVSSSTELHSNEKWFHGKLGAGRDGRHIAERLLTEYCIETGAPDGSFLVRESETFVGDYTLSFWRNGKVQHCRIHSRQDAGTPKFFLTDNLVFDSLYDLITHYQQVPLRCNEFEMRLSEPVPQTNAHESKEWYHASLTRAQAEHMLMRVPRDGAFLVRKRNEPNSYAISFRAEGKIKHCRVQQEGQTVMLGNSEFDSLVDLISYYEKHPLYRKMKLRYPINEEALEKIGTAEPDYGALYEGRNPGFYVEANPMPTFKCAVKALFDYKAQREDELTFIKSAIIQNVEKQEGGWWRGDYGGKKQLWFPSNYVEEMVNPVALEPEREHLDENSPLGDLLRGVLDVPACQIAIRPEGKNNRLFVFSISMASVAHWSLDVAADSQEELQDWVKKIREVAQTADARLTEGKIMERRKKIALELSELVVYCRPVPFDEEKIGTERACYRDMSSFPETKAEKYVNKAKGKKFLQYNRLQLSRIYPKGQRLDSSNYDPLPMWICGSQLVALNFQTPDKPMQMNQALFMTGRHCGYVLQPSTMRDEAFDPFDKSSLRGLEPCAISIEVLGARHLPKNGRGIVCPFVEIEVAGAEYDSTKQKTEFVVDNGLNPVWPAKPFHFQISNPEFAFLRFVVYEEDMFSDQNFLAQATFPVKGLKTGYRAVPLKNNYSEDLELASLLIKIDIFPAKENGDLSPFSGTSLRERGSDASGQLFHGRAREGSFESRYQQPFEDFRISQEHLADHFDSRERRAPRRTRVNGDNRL
# LEDGF integ inh: blocks HIV-1 LEDGF/p75-dependent DNA integration; inhibition, % at 3.7 µM; AID 743269; TR-FRET IN-LEDGF/p75 DNA integration, Eu/Cy5; 370,000 tested, 0.64% active;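 active means inhibition above the screen-wide mean plus 3 SD, cut at about 13% in these data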;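 further: signal is the Cy5 over europium emission ratio at 671 and 618 nm; 0% = plate median of compound wells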
# PLC-beta3 inh: inhibitors of human phospholipase C beta3 | 370,000 tested, 0.18% active | inhibition, % at 12.2 µM | Purified PLC-beta3, fluorogenic substrate, fluorescence; in the data active means inhibition above about 11%;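 further: 0% = median of compound wells on plate and 100% = full blocker control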
# UHRF1 binding: UHRF1 methyl-DNA binding inhibition. 370,000 tested, 0.75% active. UHRF1 binding to methylated oligo, TR-FRET. Q96T88. inhibition, % at 4.4 µM; in the data active means inhibition above about 21%;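 further: UHRF1 SRA domain binding a hemimethylated CpG hairpin DNA probe; 0% = median of test compound wells and 100% = reference inhibitor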
# MBD2 inh: MBD2-methylated oligo binding inhibition; Q9UBB5; TR-FRET, MBD2 binding to methylated oligonucleotide; inhibition, % at 4.4 µM; 370,000 tested, 0.31% active; AID 686964; in the data active means inhibition above about 13%
# PLCgamma1 ctr: PLC-gamma1 inhibition, counter-screen for PLC-beta3 hits; shares compounds with PLC-gamma1 inh; purified PLC-gamma1, fluorogenic substrate, fluorescence; inhibition, % at 12.3 µM; 3,300 tested, 3.1% active
# PLCb3 confirm: human PLC-beta3 inhibition, confirmation | purified PLC-beta3, fluorogenic substrate fluorescence | shares compounds with PLC-gamma1 inh | inhibition, % at 12.3 µM | 3,300 tested, 1% active | AID 743261; in the data active means inhibition above about 11%
# Active calls of the source: *; x = no result given. The list is not random: actives were taken first. Their share in the collection is about 2.4%. Unless noted, no stated cut-off is given here; in the data, active means inhibition above about 9.5%; inactive means the rest.
SMILES,PLC-gamma1 inh,LEDGF integ inh,PLC-beta3 inh,UHRF1 binding,MBD2 inh,PLCgamma1 ctr,PLCb3 confirm
CN1CC=C(c2ccccc2)N(c2ccc(Cl)cc2)C1=O,3.6,4.8,2.9,-2.6,0.0,x,x
CCCCNC(=S)NNC(=O)c1csc(CC)c1,-1.5,1.8,13.8*,0.7,0.6,-6.7,12.6*
CCCC[C@@H]1C(=O)N2N=Cc3cc4ccccc4cc3[C@H]2N2N=Cc3cc4ccccc4cc3[C@@H]12,-37.7,2.6,-56.0,4.8,2.6,x,x
Fc1ccc(Cn2ccc3ccc(-c4ccc5ccn(Cc6ccccc6)c5c4)cc32)cc1,-66.9,3.2,-87.1,-4.6,-0.1,x,x
Cc1cc(C)nc(SCCn2c(N3CCCCC3)nc3c2c(=O)n(C)c(=O)n3C)n1,9.6*,1.2,7.8,0.6,2.8,-2.8,-1.2
O=c1cc(SCc2ccccc2)nc[nH]1,12.2*,0.0,-2.8,5.5,-3.6,-8.3,-7.0
COc1cc2[nH]c3c(Cl)ncnc3c2cc1OC,-22.1,1.5,-26.6,2.6,3.4,x,x
O=C(NCc1cccs1)C1CCN(c2nc3ccccc3o2)CC1,9.7*,-0.2,2.6,1.1,2.2,-1.6,-3.9
COc1ccccc1NC(=O)Nc1ccc2c(c1)OCCO2,1.9,2.3,11.7*,-0.9,-2.5,-0.6,0.6
O=C(CCNS(=O)(=O)c1ccccc1)N1CCOCC1,2.9,1.9,-3.3,2.5,6.8,x,x
CC1(C(=O)Nc2ccc(Cl)c(Cl)c2)CCN1C(=O)C1CCCCC1 (stereo not drawn),16.1*,1.7,4.3,22.1*,-0.4,-4.8,-3.5
COC(=O)c1cccc(OCCCN2CCC(C(O)(c3ccccc3)c3ccccc3)CC2)c1,9.7*,0.2,5.0,3.7,7.3,-2.4,-4.7
CCOC(=O)c1cc(=O)c2c([N+](=O)[O-])ccc(OC)c2o1,9.6*,6.1,4.8,2.7,2.5,-5.3,-3.1
N#Cc1cccc(Cn2ccc3ccc(-c4ccc5ccn(Cc6cccc(C#N)c6)c5c4)cc32)c1,-40.5,1.0,-50.1,-2.1,-4.1,x,x
O=C(OCC#CCSc1nnc(-c2cccc3ccccc23)o1)c1csc2ccccc12,-2.4,1.3,-3.0,0.6,-6.6,x,x
O=S(=O)(c1ccc(Cl)cc1)c1cnc2ccccc2n1,9.6*,-1.6,-1.6,-1.2,-0.6,11.6*,-3.7
CC(NC(=O)Cn1nc(-c2ccccc2)c2ccccc2c1=O)c1ccccc1 (stereo not drawn),0.9,1.3,4.2,-0.4,0.8,x,x
N#Cc1ccccc1CSc1ccccn1,9.0,3.5,11.1*,0.8,-7.2,-5.5,-8.1
CCCC1CCC2(CCCN2CCOC(=S)NCc2cccc(C)c2)CC1 (stereo not drawn),-1.0,-0.1,1.3,-1.9,1.0,x,x
O=C1C(NC(=O)N2c3ccccc3C=Cc3ccccc32)CCCCN1Cc1cccc(C(F)(F)F)c1 (stereo not drawn),0.4,2.7,-3.4,0.7,-2.4,x,x
COc1ccc(CNCC(O)(c2ccccc2)c2ccccc2)cc1,18.7*,10.8,-1.0,0.6,0.9,-4.4,-1.3
CC(=O)N1CCc2c1cccc2S(=O)(=O)NC(CC(C)C)C(=O)Nc1ccc(Cl)c(Cl)c1 (stereo not drawn),0.1,1.9,-1.0,-1.4,2.1,x,x
O=C(OC12CCCN(C1)/C(=C/c1cccc(Cl)c1)C2)c1cccc(F)c1 (stereo not drawn),2.2,1.6,-1.2,0.7,-1.9,x,x
Cc1ccc(N2C(=O)/C(=C/c3cccnc3)SC2=S)cc1,1.7,-1.6,-1.1,1.1,4.6,x,x
CCOc1ccc(-n2c(SCC(=O)Nc3ccc(S(=O)(=O)Nc4nccs4)cc3)nnc2-c2ccc(C(C)(C)C)cc2)cc1,5.1,-1.5,0.7,0.2,2.0,x,x
SMILES,PLC-gamma1 inh,LEDGF integ inh,PLC-beta3 inh,UHRF1 binding,MBD2 inh,PLCgamma1 ctr,PLCb3 confirm
CC(=O)Nc1ccc(-c2csc(Nc3ncccn3)n2)cc1,9.9*,3.4,-3.6,1.9,-1.5,1.8,3.8
COc1cc(OC)nc(Nc2nc(C(N)COCc3ccccc3)cs2)n1 (stereo not drawn),2.0,7.3,-1.1,-1.0,5.1,x,x
O=S1(=O)c2c(cccc2N2CC[C@@H](O)C2)O[C@H]2CCN1C2,-1.3,3.1,1.6,0.9,-4.3,x,x
CC1(Cc2ccccc2OC(F)(F)F)C(=O)Nc2ccc(-c3ccsc3)cc21 (stereo not drawn),10.9*,-0.2,-3.0,3.4,10.0,-1.2,1.4
CCOc1ccc(C(=O)NCC(=O)OCc2c(C)noc2C)cc1,5.5,1.1,4.9,-1.3,-0.6,x,x
COC(=O)c1cn(-c2ccc(-c3noc4c3C(=O)N(CC(=O)N3CCOCC3)CC4)cc2)nn1,-1.7,2.9,-4.8,7.5,11.5,x,x
CCC(=O)OCCCN1C(=O)CCC12CCC(C)CC2 (stereo not drawn),-0.4,0.2,4.0,-2.0,5.0,x,x
CC(C)(C)S(=O)(=O)/C(C#N)=C/c1cccn1S(=O)(=O)c1ccccc1,15.8*,1.7,3.0,0.3,-10.0,3.0,2.9
COC(=O)[C@]12C[C@H](CC(=O)NCCCN3CCCC3=O)C(=O)N(Cc3ccccc3)C1=C[C@H](COCc1ccccc1)O[C@@H]2C,1.2,2.7,1.7,1.2,1.4,x,x
Cc1cc(C)cc(NC(=O)c2cccn2-c2ncc(C(F)(F)F)cc2Cl)c1,13.0*,8.5,9.2,-1.5,-4.8,-0.6,1.2
Cc1cc(=O)n(C)c(=O)n1CCCCCN1CCCC1,10.8*,-1.8,7.1,4.0,-0.4,3.5,3.8
CC(c1ccccc1)n1c(-c2ccccc2F)n[nH]c1=S (stereo not drawn),9.9*,4.7,7.7,4.6,0.3,5.0,1.9
CCOC(=O)N1CCN(C(=O)C[C@@H]2C[C@@]3(C(=O)OCC)CCCC=C3N(Cc3ccccc3)C2=O)CC1,1.3,5.2,4.6,-1.7,-3.0,x,x
O=C(C1CCCN1S(=O)(=O)c1cccc2ccccc12)N1CCN(c2ccccc2)CC1 (stereo not drawn),-1.4,-0.2,3.2,-2.7,-4.3,x,x
CC(=O)CC[C@H]1CC[C@]2(CCCN(S(=O)(=O)C3CCCCC3)C2)O1,-2.5,-2.4,-1.6,-1.4,0.1,x,x
O=C(O)c1cc([N+](=O)[O-])ccc1-c1ccc([N+](=O)[O-])cc1C(=O)O,20.1*,2.4,12.4*,9.0,3.6,4.3,2.1
COC(=O)CCCCCCCCCC[N+]1(C)CCCCC1,3.8,3.1,10.8*,0.8,-1.5,-3.9,4.1
